The source made the active and inactive calls.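 How the source made its calls: active means normalized viability below 100% at a tested concentration; inactive means the rest.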

A short description of one assay: ovarian cancer cell viability with rucaparib, profiling panel, oncology-focused library, rucaparib conditional (AID 1508598). To be noted: patient-derived ovarian cancer cells, CellTiter-Glo viability, 144 h; at 0.00488 µM; OCI-P5x cells; without rucaparib; hits give low values. In general terms: Cellular ATP, detected with luciferase, serves as a proxy for viable cell number.
Turning to `CNC(=O)c1cc(Oc2ccc(NC(=O)Nc3ccc(Cl)c(C(F)(F)F)c3)c(F)c2)ccn1`, the viability (as a rule, a read-out of living cells in per cent, often relative to untreated cells) was 109% (inactive).

For `O=C(CCCCCCC(=O)Nc1ccc([C@H]2O[C@@H](CSc3nc(-c4ccccc4)c(-c4ccccc4)o3)C[C@@H](c3ccc(CO)cc3)O2)cc1)NO`, the viability was 108% (inactive).

For the compound `CNC(=O)c1cc(COc2nnc(Nc3ccc(Cl)cc3)c3ccoc23)ccn1`, the viability is 108% (inactive).

`CS(=O)(=O)N1CCc2c(-c3cnc(N)nc3)nc(N3CCOCC3)nc21`: the viability is 112% (inactive).

For `Nc1ccn([C@@H]2O[C@H](CO)[C@@H](O)C2(F)F)c(=O)n1`, the viability was 22.9% (active).

Still in this assay, the particulars now being: patient-derived ovarian cancer cells, CellTiter-Glo viability, 144 h; at 0.0195 µM; OCI-C5x cells; with rucaparib 10 µM; hits give low values; 100% = cells with rucaparib alone.
Turning to `CNC(=O)c1cc(Oc2ccc(NC(=O)Nc3ccc(Cl)c(C(F)(F)F)c3)c(F)c2)ccn1`, the viability was 114% (inactive).

For `O=C(CCCCCCC(=O)Nc1ccc([C@H]2O[C@@H](CSc3nc(-c4ccccc4)c(-c4ccccc4)o3)C[C@@H](c3ccc(CO)cc3)O2)cc1)NO`, the viability is 112% (inactive).

With `CNC(=O)c1cc(COc2nnc(Nc3ccc(Cl)cc3)c3ccoc23)ccn1`, the viability was 105% (inactive).

Consider `CS(=O)(=O)N1CCc2c(-c3cnc(N)nc3)nc(N3CCOCC3)nc21`, for which the viability is 106% (inactive).

For `Nc1ccn([C@@H]2O[C@H](CO)[C@@H](O)C2(F)F)c(=O)n1`, the viability is 69.2% (active).

Staying with this assay, now noted: patient-derived ovarian cancer cells, CellTiter-Glo viability, 144 h; at 0.0195 µM; OCI-C5x cells; without rucaparib; hits give low values.
Take `CNC(=O)c1cc(Oc2ccc(NC(=O)Nc3ccc(Cl)c(C(F)(F)F)c3)c(F)c2)ccn1`: the viability was 91.4% (active).

With `O=C(CCCCCCC(=O)Nc1ccc([C@H]2O[C@@H](CSc3nc(-c4ccccc4)c(-c4ccccc4)o3)C[C@@H](c3ccc(CO)cc3)O2)cc1)NO`, the viability was 130% (inactive).

As for `CNC(=O)c1cc(COc2nnc(Nc3ccc(Cl)cc3)c3ccoc23)ccn1`, the viability was 105% (inactive).

Consider `CS(=O)(=O)N1CCc2c(-c3cnc(N)nc3)nc(N3CCOCC3)nc21`, for which the viability is 125% (inactive).

In the case of `Nc1ccn([C@@H]2O[C@H](CO)[C@@H](O)C2(F)F)c(=O)n1`, the viability was 58.3% (active).

The same assay, now with this note: patient-derived ovarian cancer cells, CellTiter-Glo viability, 144 h; at 0.0195 µM; OCI-P5x cells; with rucaparib 20 µM; hits give low values; 100% = cells with rucaparib alone.
With `CNC(=O)c1cc(Oc2ccc(NC(=O)Nc3ccc(Cl)c(C(F)(F)F)c3)c(F)c2)ccn1`, the viability was 115% (inactive).

On to `O=C(CCCCCCC(=O)Nc1ccc([C@H]2O[C@@H](CSc3nc(-c4ccccc4)c(-c4ccccc4)o3)C[C@@H](c3ccc(CO)cc3)O2)cc1)NO`, for which the viability is 72% (active).

For `CNC(=O)c1cc(COc2nnc(Nc3ccc(Cl)cc3)c3ccoc23)ccn1`, the viability was 104% (inactive).

`CS(=O)(=O)N1CCc2c(-c3cnc(N)nc3)nc(N3CCOCC3)nc21`: the viability was 115% (inactive).

With `Nc1ccn([C@@H]2O[C@H](CO)[C@@H](O)C2(F)F)c(=O)n1`, the viability was 47.3% (active).

The same assay, now with this note: patient-derived ovarian cancer cells, CellTiter-Glo viability, 144 h; at 0.0195 µM; OCI-P5x cells; without rucaparib; hits give low values.
On to `CNC(=O)c1cc(Oc2ccc(NC(=O)Nc3ccc(Cl)c(C(F)(F)F)c3)c(F)c2)ccn1`, for which the viability was 116% (inactive).

For the compound `O=C(CCCCCCC(=O)Nc1ccc([C@H]2O[C@@H](CSc3nc(-c4ccccc4)c(-c4ccccc4)o3)C[C@@H](c3ccc(CO)cc3)O2)cc1)NO`, the viability was 79.1% (active).

Take `CNC(=O)c1cc(COc2nnc(Nc3ccc(Cl)cc3)c3ccoc23)ccn1`: the viability was 109% (inactive).

As to `CS(=O)(=O)N1CCc2c(-c3cnc(N)nc3)nc(N3CCOCC3)nc21`, the viability was 111% (inactive).

For `Nc1ccn([C@@H]2O[C@H](CO)[C@@H](O)C2(F)F)c(=O)n1`, the viability is 22% (active).

The assay is the same for the next values; noted with them: patient-derived ovarian cancer cells, CellTiter-Glo viability, 144 h; at 0.0781 µM; OCI-C5x cells; with rucaparib 10 µM; hits give low values; 100% = cells with rucaparib alone.
With `CNC(=O)c1cc(Oc2ccc(NC(=O)Nc3ccc(Cl)c(C(F)(F)F)c3)c(F)c2)ccn1`, the viability was 106% (inactive).

`O=C(CCCCCCC(=O)Nc1ccc([C@H]2O[C@@H](CSc3nc(-c4ccccc4)c(-c4ccccc4)o3)C[C@@H](c3ccc(CO)cc3)O2)cc1)NO`: the viability was 112% (inactive).

For the compound `CNC(=O)c1cc(COc2nnc(Nc3ccc(Cl)cc3)c3ccoc23)ccn1`, the viability was 109% (inactive).

Turning to `CS(=O)(=O)N1CCc2c(-c3cnc(N)nc3)nc(N3CCOCC3)nc21`, the viability was 87.7% (active).

As to `Nc1ccn([C@@H]2O[C@H](CO)[C@@H](O)C2(F)F)c(=O)n1`, the viability was 56.5% (active).

The assay is the same for the next values; noted with them: patient-derived ovarian cancer cells, CellTiter-Glo viability, 144 h; at 0.0781 µM; OCI-C5x cells; without rucaparib; hits give low values.
With `CNC(=O)c1cc(Oc2ccc(NC(=O)Nc3ccc(Cl)c(C(F)(F)F)c3)c(F)c2)ccn1`, the viability is 88.4% (active).

Take `O=C(CCCCCCC(=O)Nc1ccc([C@H]2O[C@@H](CSc3nc(-c4ccccc4)c(-c4ccccc4)o3)C[C@@H](c3ccc(CO)cc3)O2)cc1)NO`: the viability was 139% (inactive).

On to `CNC(=O)c1cc(COc2nnc(Nc3ccc(Cl)cc3)c3ccoc23)ccn1`, for which the viability is 110% (inactive).

As to `CS(=O)(=O)N1CCc2c(-c3cnc(N)nc3)nc(N3CCOCC3)nc21`, the viability is 115% (inactive).

Consider `Nc1ccn([C@@H]2O[C@H](CO)[C@@H](O)C2(F)F)c(=O)n1`, for which the viability was 47.8% (active).

The same assay, now with this note: patient-derived ovarian cancer cells, CellTiter-Glo viability, 144 h; at 0.0781 µM; OCI-P5x cells; with rucaparib 20 µM; hits give low values; 100% = cells with rucaparib alone.
As to `CNC(=O)c1cc(Oc2ccc(NC(=O)Nc3ccc(Cl)c(C(F)(F)F)c3)c(F)c2)ccn1`, the viability is 115% (inactive).

With `O=C(CCCCCCC(=O)Nc1ccc([C@H]2O[C@@H](CSc3nc(-c4ccccc4)c(-c4ccccc4)o3)C[C@@H](c3ccc(CO)cc3)O2)cc1)NO`, the viability is 102% (inactive).

Regarding `CNC(=O)c1cc(COc2nnc(Nc3ccc(Cl)cc3)c3ccoc23)ccn1`, the viability was 101% (inactive).

Take `CS(=O)(=O)N1CCc2c(-c3cnc(N)nc3)nc(N3CCOCC3)nc21`: the viability was 112% (inactive).

For the compound `Nc1ccn([C@@H]2O[C@H](CO)[C@@H](O)C2(F)F)c(=O)n1`, the viability is 50.9% (active).

Source of the values: PubChem BioAssay.
